High-throughput results from PubChem BioAssay.
ATXN2 expr inh: Primary qHTS for Inhibitors of ATXN expression. HEK-293 ATXN2-luciferase reporter, luminescence, 24 h. Potency, µM (series often up to 57 µM), for inactives: at the highest dose activity change, negative = inhibition, actives largely listed as inhibitors. 360,000 compounds, 0.72% hits. AID 1745845, 2022; also: % is scaled to controls: 0 for no effect and ±100 for the full control effect; nearly all actives have a fitted effect of over 55% in size
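ATXN2-luciferase reporter cells (luciferase flanked by upstream and downstream ATXN2 gene portions) were treated 24 h at 37 °C with compounds at up to 57 uM. SteadyGlo luminescence gave expression; GF-AFC fluorescence gave viability.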
S2 tox: Viability Counterscreen for Primary qHTS for Inhibitors of ATXN expression. S2 cells (HEK-293 line with an ATXN2-luciferase reporter) viability, CellTiter-Fluor protease fluorescence, 24 h. Potency, µM (series often up to 56.7 µM), hits mostly cytotoxic. 400,000 compounds, 0.49% hits; also: nearly all actives have a fitted effect of over 40% in size
HepG2 viability: qHTS for Inhibitors of TGF-b: Cytotox Counterscreen. HepG2 CAGA-GFP viability, ATP luminescence, 18 h. Potency, µM (titrated, usually from 46.1 µM), for the others: at the top dose activity change, negative = cytotoxicity, usual class: cytotoxic. 410,000 compounds, 0.76% hits
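CellTiter-Glo luminescence gave cytotoxicity after 18 hours at 37 degrees C. The cells were HepG2 CAGA-GFP in 1% FBS DMEM, stimulated with 500 pg/mL TGF-beta after compound addition. %Activity was normalised to no-cell wells (complete cell-killing) and DMSO (no toxicity), and curves were fitted and classified.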
RORg inh: qHTS for inhibitors of ROR gamma transcriptional activity | Potency, µM (doses to about 53.6 µM), for the others: at the top dose activity change, negative = inhibition, most hits filed as inhibitors | 310,000 compounds, 5.4% hits | Drosophila S2 Gal4-RORgamma UAS-luciferase reporter, 20 h | Nuclear receptor ROR-gamma (Mus musculus), P51450; also: % is scaled to controls: 0 for no effect and ±100 for the full control effect; nearly all actives have a fitted effect of over 60% in size
Target sequence (P51450 whole entry, looked up, the tested form may be a part): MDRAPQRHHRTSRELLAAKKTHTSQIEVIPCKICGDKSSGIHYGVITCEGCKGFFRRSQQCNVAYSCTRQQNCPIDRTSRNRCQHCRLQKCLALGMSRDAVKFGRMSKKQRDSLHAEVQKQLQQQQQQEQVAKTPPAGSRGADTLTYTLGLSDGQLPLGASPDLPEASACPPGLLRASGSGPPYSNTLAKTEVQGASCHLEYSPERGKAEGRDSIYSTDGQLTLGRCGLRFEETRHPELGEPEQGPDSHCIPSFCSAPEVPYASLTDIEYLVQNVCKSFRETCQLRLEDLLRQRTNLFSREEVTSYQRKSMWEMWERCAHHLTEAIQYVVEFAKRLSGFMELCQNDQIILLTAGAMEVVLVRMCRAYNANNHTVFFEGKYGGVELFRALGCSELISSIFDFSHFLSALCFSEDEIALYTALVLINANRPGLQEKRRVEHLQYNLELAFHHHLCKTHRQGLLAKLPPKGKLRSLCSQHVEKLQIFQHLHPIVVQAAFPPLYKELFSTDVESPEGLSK
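Stably transfected Drosophila Schneider cells are the test system, with ROR gamma fused to Gal4 and luciferase under UAS control; luminescence is read after 20 hr of 700 uM copper sulfate induction at ambient temperature.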
TGFb inhibitor: qHTS for Inhibitors of TGF-b | 410,000 compounds, 1.2% hits | AID 588855, 2011 | HepG2 CAGA-GFP TGF-b/SMAD3 reporter, GFP fluorescence, 18 h; TGF-beta stimulated, 500 pg/mL final | Potency, µM (top dose mostly 46.1 µM), inactives show top-dose activity, negative = inhibition, most hits filed as inhibitors; also: % is scaled to controls: 0 for no effect and ±100 for the full control effect; nearly all actives have a fitted effect of over 65% in size
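Inhibition of TGF-beta-driven CAGA-GFP reporter expression in HEPG2 cells is measured by cellular GFP fluorescence after 18 h stimulation with 500 pg/mL recombinant TGF-beta in 1% FBS medium at 37 degrees C.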
Gal4-VP16 FLuc: VP16 counterscreen qHTS for inhibitors of ROR gamma transcriptional activity. Potency, µM (doses to about 53.6 µM), without a hit: at the highest dose activity, negative = inhibition, hits mostly inhibitors. AID 2546, 2010. Drosophila S2 Gal4-VP16 UAS-luciferase, luminescence, 20 h. 310,000 compounds, 3.5% hits;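 also: Gal4-VP16 expression switched on by copper sulfate through the metallothionein promoter; % is scaled to controls: 0 for no effect and ±100 for the full control effect; nearly all actives have a fitted effect of over 50% in size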
* marks the source's active call; other numbers are inactive results; i = inactive; u = inconclusive; x = no result shown. The list is not random: actives were taken first. Their share in the collection is about 6.3%. Calls follow the shape of the dose curve; as a rule, active = well fitted curve in the direction sought with a large enough effect; inconclusive = small, poorly fitted or top-dose-only effect, or another doubt; inactive = no such curve, though single readings can be large; an effect the other way counts as inactive or inconclusive. Potency is read from the fitted curve at half-maximal effect.

SMILES	ATXN2 expr inh	S2 tox	HepG2 viability	RORg inh	TGFb inhibitor	Gal4-VP16 FLuc
COc1cccc(CNC(=O)CCS(=O)(=O)c2cc3c4c(c2)CCN4C(=O)CC3)c1	-2%	i	-15%	x	u	x
CCc1cc2ccc(OC)cc2nc1SCC(=O)NNC(=O)c1ccco1	-15%	i	-13%	18µM*	-6%	-1%
CC(NC(=S)NCCCN1CCOCC1)C1CC2CCC1C2 (stereo not drawn)	-17%	i	-5%	5.6µM*	0%	u
Nc1cccc2c1C(=O)N(CCOc1ccccc1F)C2=O	u	x	-64%	8.9µM*	22%	u
COc1cc2c(cc1OC)C(=S)NC1(CCCC1)C2	-7%	i	0%	2µM*	-6%	14µM*
COc1ccc(-c2nc(NC(=O)c3ccc(OCC(=O)Nc4ccc(F)cc4)c(OC)c3)sc2C)cc1	u	x	-63%	u	-14%	20µM*
CN(C)c1ccc(/C=N/n2c(-c3cccnc3)n[nH]c2=S)cc1	3%	i	-1%	-34%	2%	2%
C(=C\c1c[nH]c2ccccc12)/c1ccnc2ccccc12	x	x	-36%	x	u	x
O=[N+]([O-])c1cccc(Cl)c1	x	x	x	3%	x	5%
COc1cc(/C=N\NC(C)=O)ccc1OC/C=C/c1ccccc1	-38%	i	-24%	u	-19%	0.45µM*
Cc1cc([N+](=O)[O-])nn1CC(=O)Nc1ccc(F)cc1	6%	i	19%	-31%	u	-17%
Cc1cccc(NC(=S)NC(C)CCc2ccccc2)c1 (stereo not drawn)	-9%	i	-34%	7.1µM*	-23%	3.2µM*
COc1ccc(C(=O)NCc2nnc(SCC(=O)Nc3nc4ccc(C)cc4s3)o2)cc1OC	35%	i	-7%	7.9µM*	-6%	7.9µM*
CCOC(=O)C1CCC(CN(Cc2ccc(Cl)cc2)S(=O)(=O)c2ccc(Br)cc2)CC1 (stereo not drawn)	-1%	i	10%	x	-5%	x
O=C1C(Cl)=C(NCCN2CCOCC2)C(=O)c2ccccc21	-36%	u	18µM*	u	u	u
COc1ccc(NC(=O)CCc2nc3cccnc3n2-c2ccccc2)cc1Cl	-29%	i	-59%	x	-6%	x
C=C[C@@H]1c2cc(C)ccc2N(S(=O)(=O)c2ccc(C)cc2)[C@H](c2ccc(C(C)(F)F)cc2)C1(C#N)C#N	x	x	-6%	x	-12%	x
C=CCC[C@H](Cc1ccc(F)cc1)C(=O)OC[C@@H](C)NC(=O)[C@H](CC=C)CC(=O)N(CCO)Cc1ccccc1	u	u	-10%	x	u	x
COc1ccccc1N1CCN(C(=O)c2cnn(C(C)(C)C)c2C2CCN(C(=O)OC(C)(C)C)CC2)CC1	x	x	-5%	x	-20%	x
O=C(CSc1ccccn1)N/N=C/C=C/c1ccccc1	x	i	-13%	u	-8%	16µM*
COc1ccc2nc(NC(=O)CSC3=NCCS3)sc2c1	14%	i	-1%	u	9%	-22%
CC(=O)O[C@]1(C(C)=O)CC[C@H]2[C@@H]3C=C(C)C4=CC(=O)CC[C@]4(C)[C@@H]3CC[C@@]21C	-13%	x	x	x	x	x
COc1ccc(-c2cnc3c(NC(C)=O)cc(-c4cccc(C(=O)N(C)C)c4)cn23)cc1OC	0%	i	-8%	x	22%	x
CCOC(=O)c1sc(=S)n(-c2ccc(OC)cc2)c1C	-6%	i	-35%	0%	0%	3%
COc1ccc2ccc3c(c2c1)N=C[C@]1(O3)N(C)c2ccccc2C1(C)C	-16%	i	6.3µM*	13µM*	u	u
SMILES	ATXN2 expr inh	S2 tox	HepG2 viability	RORg inh	TGFb inhibitor	Gal4-VP16 FLuc
COc1ccc2nc3c(nc2c1)CCCC3	33%	i	8%	12%	20%	0%
COC(=O)c1sccc1NC(=S)Nc1cc(C)cc(C)c1	-18%	i	-14%	5µM*	0%	4.5µM*
O=C(CSc1nnc(-c2cccnc2)o1)Oc1ccccc1	0%	i	0%	-14%	10%	-5%
Cc1cccc(NC(=O)c2cnc3ccccn3c2=O)c1	54%	i	-28%	2.5µM*	6%	u
NC(N)=Nc1nc(C2COc3ccccc3O2)cs1 (stereo not drawn)	34%	i	0%	u	0%	-27%
CC(=O)Nc1ccc(NC(=O)CSc2nnc(NC(=O)c3ccc(Br)o3)s2)cc1	-30%	i	-66%	3.2µM*	-26%	11µM*
COc1cccc2nc3cc(C)c(C)cc3nc12	x	i	-8%	10µM*	-15%	u
CCCNC(=S)Nc1ccc(CC(=O)OC)cc1	6%	i	-3%	-40%	-2%	7%
COc1cc(OC)cc(C2=Cc3ccc(OC)cc3C(CC(C)=O)N2c2ccc(C#CC3(N)CCCCC3)cc2)c1 (stereo not drawn)	-16%	18µM*	x	x	x	x
c1csc(CN2CCOCC2)c1	0%	i	-8%	-2%	2%	6%
C=CC[C@@H](CC(=O)N(CCO)Cc1ccccc1)C(=O)N[C@H](COC(=O)[C@@H](CC=C)Cc1ccc(F)cc1)Cc1c[nH]c2ccccc12	0%	u	-13%	x	u	x
Cc1nnc(NC(=O)CSc2nccn2-c2cccc(Cl)c2)s1	x	x	-18%	x	-17%	x
COc1ccc(CC(=O)Nc2ccc(-c3cn4cccc(C)c4n3)cc2)cc1OC	5%	i	2%	25%	-11%	-1%
COC(=O)Cc1ccc(NC(=S)NCc2ccccc2OC)cc1	-5%	i	-21%	8.9µM*	1%	25µM*
CC(C)Oc1ccc(Br)cc1/C=N\NC(N)=S	-23%	i	-18%	2µM*	u	5µM*
CCOC(=O)C1(CCc2ccccc2)CCN(Cc2ccccn2)CC1	-17%	i	-10%	5µM*	u	11µM*
Cc1ccccc1S(=O)(=O)NC(=O)C1(C)CCN1C(=O)c1cccc(F)c1 (stereo not drawn)	8%	i	-22%	x	-6%	x
CSc1ccc(Cn2c(C)c(C(=O)NCc3cccc(Cl)c3)sc2=O)cc1	-11%	i	-1%	x	-24%	x
COc1ccc2sc(-c3ccc(N(C)C)cc3)c(C#CC(C)(C)O)c2c1	8%	x	-27%	x	-24%	x
CCCCCCNC(=O)O[C@H]1Cn2c(=O)ccc(=O)n2[C@@H]2CN(S(=O)(=O)c3ccc(C)cc3)C[C@]12O	14µM*	20µM*	-108%	x	u	x
COc1ccc([C@H]2C[C@H](O)[C@@H](n3cc(-c4ccc(F)cc4)nn3)CN2Cc2cccs2)cc1	16µM*	28µM*	-103%	x	u	x
Oc1c(Cl)cc(Cl)cc1C1=NNC(c2ccc(Cl)cc2)C1 (stereo not drawn)	-28%	x	-26%	8.9µM*	-12%	-24%
